# Data as given in ChEMBL document CHEMBL1961873, “Compounds: GSK PKIS; Assays: Nanosyn kinase panel” (2012).
# Legend:
# [1] = molecular target: Sphingosine kinase 1 (Homo sapiens) (UniProt Q9NYA1); settings: at 1 µM;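 also: mean SPHK1 inhibition value reported from the GSK PKIS kinase panel screen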
# [2] = molecular target: T1, Sphingosine kinase 2 (Homo sapiens) (UniProt Q9NRA0); settings: at 0.1 µM
# T1 sequence (whole entry): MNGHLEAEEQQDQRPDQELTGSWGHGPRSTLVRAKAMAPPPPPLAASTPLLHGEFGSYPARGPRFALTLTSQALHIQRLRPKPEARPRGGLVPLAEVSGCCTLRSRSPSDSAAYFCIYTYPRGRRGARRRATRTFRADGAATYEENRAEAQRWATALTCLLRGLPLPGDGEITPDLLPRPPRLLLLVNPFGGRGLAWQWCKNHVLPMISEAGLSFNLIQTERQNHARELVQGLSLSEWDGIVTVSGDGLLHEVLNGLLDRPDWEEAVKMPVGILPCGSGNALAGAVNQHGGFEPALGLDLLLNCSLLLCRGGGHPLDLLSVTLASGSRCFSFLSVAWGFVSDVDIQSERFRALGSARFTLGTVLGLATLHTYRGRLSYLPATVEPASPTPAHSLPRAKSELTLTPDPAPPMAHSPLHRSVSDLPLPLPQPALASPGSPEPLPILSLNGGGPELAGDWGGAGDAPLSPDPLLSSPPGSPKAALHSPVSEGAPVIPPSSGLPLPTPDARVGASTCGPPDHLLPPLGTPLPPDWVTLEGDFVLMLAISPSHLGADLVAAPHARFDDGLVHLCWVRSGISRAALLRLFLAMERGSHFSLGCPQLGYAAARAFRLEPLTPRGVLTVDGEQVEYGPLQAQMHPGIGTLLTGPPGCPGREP
# [3] = molecular target: T1, Sphingosine kinase 2 (Homo sapiens); settings: at 1 µM
# [4] = molecular target: Casein kinase II subunit alpha (Homo sapiens) (UniProt P68400); settings: at 0.1 µM
# Sequence of Casein kinase II subunit alpha (Homo sapiens) (P68400 whole entry, looked up): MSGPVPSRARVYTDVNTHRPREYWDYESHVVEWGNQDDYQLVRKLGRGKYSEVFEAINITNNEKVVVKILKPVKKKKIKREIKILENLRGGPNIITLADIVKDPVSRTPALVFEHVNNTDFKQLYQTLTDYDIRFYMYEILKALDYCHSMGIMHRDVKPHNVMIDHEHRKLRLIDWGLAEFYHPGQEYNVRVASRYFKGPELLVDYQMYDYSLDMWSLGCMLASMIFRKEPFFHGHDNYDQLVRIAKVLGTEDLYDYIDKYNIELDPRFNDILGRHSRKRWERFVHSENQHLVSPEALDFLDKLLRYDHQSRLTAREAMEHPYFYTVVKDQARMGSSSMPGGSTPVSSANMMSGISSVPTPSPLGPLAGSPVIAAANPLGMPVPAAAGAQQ
# [5] = molecular target: Casein kinase II subunit alpha (Homo sapiens) (UniProt P68400); settings: at 1 µM
# [6] = molecular target: T2, Inhibitor of nuclear factor kappa-B kinase subunit alpha (Homo sapiens) (UniProt O15111); settings: at 0.1 µM
# T2 sequence (whole entry): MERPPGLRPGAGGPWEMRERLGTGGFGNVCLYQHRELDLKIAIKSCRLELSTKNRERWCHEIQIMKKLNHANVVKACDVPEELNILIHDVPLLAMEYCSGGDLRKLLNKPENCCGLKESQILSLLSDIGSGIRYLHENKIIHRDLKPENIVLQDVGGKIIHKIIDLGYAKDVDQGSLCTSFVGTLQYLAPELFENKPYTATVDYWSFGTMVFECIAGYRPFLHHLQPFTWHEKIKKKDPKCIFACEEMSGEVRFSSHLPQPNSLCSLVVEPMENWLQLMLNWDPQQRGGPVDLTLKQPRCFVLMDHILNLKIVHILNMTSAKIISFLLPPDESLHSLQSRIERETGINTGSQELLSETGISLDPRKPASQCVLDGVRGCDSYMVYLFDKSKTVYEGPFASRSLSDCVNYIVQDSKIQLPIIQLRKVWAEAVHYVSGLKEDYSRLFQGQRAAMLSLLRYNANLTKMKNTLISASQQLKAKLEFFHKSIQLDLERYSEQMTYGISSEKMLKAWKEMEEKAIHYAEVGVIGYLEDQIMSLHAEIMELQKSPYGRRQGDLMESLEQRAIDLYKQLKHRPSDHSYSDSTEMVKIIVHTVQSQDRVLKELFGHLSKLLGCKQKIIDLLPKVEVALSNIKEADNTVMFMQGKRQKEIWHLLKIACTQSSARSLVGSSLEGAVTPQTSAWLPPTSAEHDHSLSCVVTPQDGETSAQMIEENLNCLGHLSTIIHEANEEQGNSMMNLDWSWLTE
# [7] = molecular target: T2, Inhibitor of nuclear factor kappa-B kinase subunit alpha (Homo sapiens); settings: at 1 µM
# [8] = molecular target: T3, Inhibitor of nuclear factor kappa-B kinase subunit beta (Homo sapiens) (UniProt O14920); settings: at 0.1 µM
# T3 sequence (whole entry): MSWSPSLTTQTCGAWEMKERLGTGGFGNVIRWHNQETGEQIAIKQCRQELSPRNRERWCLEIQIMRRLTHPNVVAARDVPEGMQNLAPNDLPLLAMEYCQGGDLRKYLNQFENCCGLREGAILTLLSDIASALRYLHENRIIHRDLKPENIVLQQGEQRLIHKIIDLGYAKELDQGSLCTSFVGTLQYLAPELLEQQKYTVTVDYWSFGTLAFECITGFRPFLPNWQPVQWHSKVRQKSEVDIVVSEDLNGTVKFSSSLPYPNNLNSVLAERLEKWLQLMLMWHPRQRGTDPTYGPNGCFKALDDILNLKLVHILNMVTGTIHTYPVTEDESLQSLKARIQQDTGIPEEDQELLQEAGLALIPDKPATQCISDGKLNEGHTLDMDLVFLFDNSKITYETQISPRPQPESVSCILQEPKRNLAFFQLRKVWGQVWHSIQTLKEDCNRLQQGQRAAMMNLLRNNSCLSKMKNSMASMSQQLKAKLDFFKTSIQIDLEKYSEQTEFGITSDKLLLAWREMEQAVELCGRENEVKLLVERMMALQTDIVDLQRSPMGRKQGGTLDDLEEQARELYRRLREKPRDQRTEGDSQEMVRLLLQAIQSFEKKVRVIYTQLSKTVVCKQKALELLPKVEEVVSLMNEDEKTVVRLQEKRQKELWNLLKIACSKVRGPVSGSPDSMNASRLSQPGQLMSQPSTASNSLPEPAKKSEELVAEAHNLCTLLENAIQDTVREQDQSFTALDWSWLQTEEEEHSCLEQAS
# [9] = molecular target: T3, Inhibitor of nuclear factor kappa-B kinase subunit beta (Homo sapiens); settings: at 1 µM
# [10] = molecular target: T4, Inhibitor of nuclear factor kappa-B kinase subunit epsilon (Homo sapiens) (UniProt Q14164); settings: at 0.1 µM
# T4 sequence (whole entry): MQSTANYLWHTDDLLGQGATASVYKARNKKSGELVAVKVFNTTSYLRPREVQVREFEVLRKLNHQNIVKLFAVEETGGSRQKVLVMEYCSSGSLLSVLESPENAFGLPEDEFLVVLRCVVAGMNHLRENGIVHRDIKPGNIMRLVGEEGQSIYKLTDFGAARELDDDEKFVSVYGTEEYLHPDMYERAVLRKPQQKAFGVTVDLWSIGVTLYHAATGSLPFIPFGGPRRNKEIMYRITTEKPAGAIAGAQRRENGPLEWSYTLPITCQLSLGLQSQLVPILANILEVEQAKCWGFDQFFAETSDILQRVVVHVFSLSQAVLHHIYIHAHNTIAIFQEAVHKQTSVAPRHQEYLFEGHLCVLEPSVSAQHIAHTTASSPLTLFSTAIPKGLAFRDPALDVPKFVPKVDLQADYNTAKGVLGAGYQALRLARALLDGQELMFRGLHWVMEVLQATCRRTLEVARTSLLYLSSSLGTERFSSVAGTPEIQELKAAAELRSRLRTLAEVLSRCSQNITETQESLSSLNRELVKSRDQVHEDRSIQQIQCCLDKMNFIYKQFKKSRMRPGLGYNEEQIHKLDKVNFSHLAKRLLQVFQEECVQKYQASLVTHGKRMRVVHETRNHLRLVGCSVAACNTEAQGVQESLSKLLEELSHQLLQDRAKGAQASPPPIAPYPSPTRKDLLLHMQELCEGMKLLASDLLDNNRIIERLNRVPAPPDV
# [11] = molecular target: T4, Inhibitor of nuclear factor kappa-B kinase subunit epsilon (Homo sapiens); settings: at 1 µM
# [12] = molecular target: T5, Serine/threonine-protein kinase Nek1 (Homo sapiens) (UniProt Q96PY6); settings: at 0.1 µM
# T5 sequence (whole entry): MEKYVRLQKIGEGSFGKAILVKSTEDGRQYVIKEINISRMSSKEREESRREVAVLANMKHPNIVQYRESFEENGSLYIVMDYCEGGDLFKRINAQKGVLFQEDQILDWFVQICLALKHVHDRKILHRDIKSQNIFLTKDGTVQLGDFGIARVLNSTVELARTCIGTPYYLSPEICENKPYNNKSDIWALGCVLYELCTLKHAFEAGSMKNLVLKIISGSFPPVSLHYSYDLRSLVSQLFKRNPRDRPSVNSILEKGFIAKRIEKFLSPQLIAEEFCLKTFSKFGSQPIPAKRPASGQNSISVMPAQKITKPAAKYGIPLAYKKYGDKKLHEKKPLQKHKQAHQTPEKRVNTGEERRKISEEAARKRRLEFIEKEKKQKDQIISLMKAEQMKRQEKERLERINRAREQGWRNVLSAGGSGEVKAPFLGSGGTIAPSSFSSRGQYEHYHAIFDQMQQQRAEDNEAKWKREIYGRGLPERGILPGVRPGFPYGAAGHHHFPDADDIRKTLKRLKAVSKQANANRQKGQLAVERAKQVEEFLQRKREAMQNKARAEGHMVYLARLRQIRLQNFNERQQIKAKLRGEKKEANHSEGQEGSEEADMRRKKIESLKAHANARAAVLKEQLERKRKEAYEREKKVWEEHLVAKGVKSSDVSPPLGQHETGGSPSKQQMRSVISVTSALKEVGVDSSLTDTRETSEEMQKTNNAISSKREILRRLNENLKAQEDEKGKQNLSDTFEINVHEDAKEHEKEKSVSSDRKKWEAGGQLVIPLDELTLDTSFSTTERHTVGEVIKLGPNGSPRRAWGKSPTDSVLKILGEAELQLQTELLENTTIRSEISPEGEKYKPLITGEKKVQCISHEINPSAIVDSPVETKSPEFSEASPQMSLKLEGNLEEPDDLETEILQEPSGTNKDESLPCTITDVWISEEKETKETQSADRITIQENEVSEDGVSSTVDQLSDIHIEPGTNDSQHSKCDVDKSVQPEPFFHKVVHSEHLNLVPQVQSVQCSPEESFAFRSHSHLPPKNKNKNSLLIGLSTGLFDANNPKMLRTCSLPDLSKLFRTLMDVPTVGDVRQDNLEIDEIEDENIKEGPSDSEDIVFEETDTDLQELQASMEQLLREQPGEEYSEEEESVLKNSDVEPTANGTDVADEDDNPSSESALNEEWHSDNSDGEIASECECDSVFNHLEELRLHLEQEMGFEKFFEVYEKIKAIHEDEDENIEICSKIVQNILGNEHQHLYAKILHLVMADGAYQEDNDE
# [13] = molecular target: T5, Serine/threonine-protein kinase Nek1 (Homo sapiens); settings: at 1 µM
# [14] = molecular target: T6, Serine/threonine-protein kinase Nek2 (Homo sapiens) (UniProt P51955); settings: at 0.1 µM
# T6 sequence (whole entry): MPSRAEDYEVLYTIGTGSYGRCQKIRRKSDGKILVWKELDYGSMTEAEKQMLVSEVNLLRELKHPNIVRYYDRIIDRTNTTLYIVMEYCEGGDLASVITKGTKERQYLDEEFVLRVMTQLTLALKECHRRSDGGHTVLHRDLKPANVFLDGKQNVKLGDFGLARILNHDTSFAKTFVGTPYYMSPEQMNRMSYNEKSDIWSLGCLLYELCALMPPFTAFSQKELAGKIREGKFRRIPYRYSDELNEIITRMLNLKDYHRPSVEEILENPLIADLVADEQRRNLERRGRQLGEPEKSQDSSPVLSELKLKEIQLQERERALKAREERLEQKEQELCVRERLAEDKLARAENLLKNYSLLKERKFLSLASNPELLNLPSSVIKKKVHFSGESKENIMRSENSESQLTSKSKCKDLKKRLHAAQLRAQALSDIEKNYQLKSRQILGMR
# [15] = molecular target: T6, Serine/threonine-protein kinase Nek2 (Homo sapiens); settings: at 1 µM
# [16] = molecular target: Serine/threonine-protein kinase Nek6 (Homo sapiens) (UniProt Q9HC98); settings: at 0.1 µM
# Sequence of Serine/threonine-protein kinase Nek6 (Homo sapiens) (Q9HC98 whole entry): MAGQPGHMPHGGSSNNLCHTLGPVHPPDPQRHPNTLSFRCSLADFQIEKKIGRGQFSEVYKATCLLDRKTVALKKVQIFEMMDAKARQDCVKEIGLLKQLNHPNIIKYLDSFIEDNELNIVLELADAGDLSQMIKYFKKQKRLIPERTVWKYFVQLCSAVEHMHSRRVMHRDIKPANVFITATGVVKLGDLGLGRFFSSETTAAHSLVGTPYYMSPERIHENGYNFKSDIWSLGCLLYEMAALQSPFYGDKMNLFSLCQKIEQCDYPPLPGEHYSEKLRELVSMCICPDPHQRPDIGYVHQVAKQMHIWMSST
# [17] = molecular target: Serine/threonine-protein kinase Nek6 (Homo sapiens) (UniProt Q9HC98); settings: at 1 µM
# [18] = molecular target: Serine/threonine-protein kinase Nek7 (Homo sapiens) (UniProt Q8TDX7); settings: at 0.1 µM
# Sequence of Serine/threonine-protein kinase Nek7 (Homo sapiens) (Q8TDX7 whole entry, looked up): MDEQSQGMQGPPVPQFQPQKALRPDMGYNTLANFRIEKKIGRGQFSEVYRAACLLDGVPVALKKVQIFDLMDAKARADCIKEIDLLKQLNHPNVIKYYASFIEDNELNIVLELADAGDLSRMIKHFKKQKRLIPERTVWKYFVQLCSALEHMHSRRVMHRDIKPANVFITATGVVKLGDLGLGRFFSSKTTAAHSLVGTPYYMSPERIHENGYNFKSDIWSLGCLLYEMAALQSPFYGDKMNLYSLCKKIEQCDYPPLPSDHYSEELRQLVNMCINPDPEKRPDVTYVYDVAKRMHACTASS
# [19] = molecular target: Serine/threonine-protein kinase Nek7 (Homo sapiens) (UniProt Q8TDX7); settings: at 1 µM
# [20] = molecular target: T7, Serine/threonine-protein kinase Nek9 (Homo sapiens) (UniProt Q8TD19); settings: at 0.1 µM;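 also: reported value is the mean percent inhibition of NEK9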
# T7 sequence (whole entry): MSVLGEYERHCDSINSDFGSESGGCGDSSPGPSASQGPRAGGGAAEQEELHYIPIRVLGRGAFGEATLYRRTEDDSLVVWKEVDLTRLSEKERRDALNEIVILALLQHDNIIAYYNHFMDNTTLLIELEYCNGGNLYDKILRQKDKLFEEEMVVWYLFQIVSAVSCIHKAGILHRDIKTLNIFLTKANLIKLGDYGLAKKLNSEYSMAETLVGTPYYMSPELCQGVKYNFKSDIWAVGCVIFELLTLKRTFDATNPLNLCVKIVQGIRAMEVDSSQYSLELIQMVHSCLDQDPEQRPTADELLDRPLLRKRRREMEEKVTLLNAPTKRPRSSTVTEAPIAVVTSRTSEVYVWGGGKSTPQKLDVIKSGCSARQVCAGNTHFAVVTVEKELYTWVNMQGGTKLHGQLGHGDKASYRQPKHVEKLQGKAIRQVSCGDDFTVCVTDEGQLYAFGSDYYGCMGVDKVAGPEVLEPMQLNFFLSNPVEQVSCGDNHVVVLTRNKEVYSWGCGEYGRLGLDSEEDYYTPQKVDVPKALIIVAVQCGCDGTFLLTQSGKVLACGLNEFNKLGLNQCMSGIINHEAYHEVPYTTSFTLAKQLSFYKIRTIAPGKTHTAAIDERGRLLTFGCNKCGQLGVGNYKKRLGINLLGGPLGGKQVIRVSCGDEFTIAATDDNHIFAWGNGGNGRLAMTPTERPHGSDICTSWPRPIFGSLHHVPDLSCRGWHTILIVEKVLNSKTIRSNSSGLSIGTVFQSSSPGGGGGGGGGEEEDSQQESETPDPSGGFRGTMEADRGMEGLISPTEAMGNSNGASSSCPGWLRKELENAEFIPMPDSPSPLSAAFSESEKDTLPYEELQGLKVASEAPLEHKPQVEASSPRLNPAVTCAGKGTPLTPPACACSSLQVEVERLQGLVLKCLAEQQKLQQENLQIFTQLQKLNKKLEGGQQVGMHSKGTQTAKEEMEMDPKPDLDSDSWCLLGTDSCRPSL
# Sequence of Sphingosine kinase 1 (Homo sapiens) (Q9NYA1 whole entry): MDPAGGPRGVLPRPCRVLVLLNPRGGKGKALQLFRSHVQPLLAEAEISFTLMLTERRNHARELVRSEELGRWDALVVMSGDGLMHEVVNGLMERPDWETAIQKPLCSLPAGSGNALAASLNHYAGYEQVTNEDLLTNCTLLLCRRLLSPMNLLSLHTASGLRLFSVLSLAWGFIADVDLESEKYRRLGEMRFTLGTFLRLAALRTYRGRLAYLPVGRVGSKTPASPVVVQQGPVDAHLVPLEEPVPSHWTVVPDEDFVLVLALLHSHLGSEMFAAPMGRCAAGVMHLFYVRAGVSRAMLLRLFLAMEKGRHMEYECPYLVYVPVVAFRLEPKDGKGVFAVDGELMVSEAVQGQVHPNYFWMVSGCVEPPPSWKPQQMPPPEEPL
smiles,measurement,setting,value
CS(=O)(=O)CCNCc1ccc(-c2ccc3ncnc(Nc4ccc(OCc5cccc(F)c5)c(C(F)(F)F)c4)c3c2)o1,inhibition,[1],-2.4%
same,inhibition,[2],0.03%
same,inhibition,[3],0.79%
same,inhibition,[4],3.22%
same,inhibition,[5],5.65%
same,inhibition,[6],7.6%
same,inhibition,[7],5.45%
same,inhibition,[8],5.87%
same,inhibition,[9],5.15%
same,inhibition,[10],5.42%
same,inhibition,[11],2.73%
same,inhibition,[12],2.28%
same,inhibition,[13],4.09%
same,inhibition,[14],4.44%
same,inhibition,[15],3.68%
same,inhibition,[16],2.48%
same,inhibition,[17],3.62%
same,inhibition,[18],4.72%
same,inhibition,[19],4.32%
same,inhibition,[20],7.55%
